The supplement of paper PMC11417369
Whole data set: some 25,000 sequences, median “ln(normalized median fluorescence intensity)” near 9.7, cut for the highest 2% near 11. The list comes from a sample in which the highest values are over-represented; it also holds similar and randomly drawn sequences.

The sequences below were run on PfAP2-HC AP2 domain (GST-tagged) (assay: gcPBM binding intensity (ln(normalized median fluorescence intensity)); higher = stronger DNA binding).
Procedure, shortened: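 For binding intensity, the highest Masliner-normalised natural-log median intensity across replicate spots of either probe orientation was taken. Protein bound to the array was stained with Alexa488 anti-GST antibody and scanned at 488 nm. The protein, GST-tagged P. falciparum DNA-binding domains from E. coli at about 25 μg on average, had been applied for 1 h to an Agilent 4 × 180k array of primer-extended double-stranded 36-bp intergenic genomic probes and negative controls.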
In the case of “TATATAAATAAACACACACACACCTTATAATTATTA [CACACA_site9345]”, the “gcPBM binding intensity (ln)” value is reported as 10.5. In the case of “GGTATATTAAAATAGGTGCATAAAACTAAGAGAAAA [GTGCAC_site9781]”, the “gcPBM binding intensity (ln)” value is reported as 9.73. With “AAATTGGGGCTTGTTACACACTTAGTGCGAGTTCTA [CACACA_site582]” the “gcPBM binding intensity (ln)” value was 9.75. With “TCAACAAATAAACTTTGTACATATATACAAAATATA [XGTACX_site4447]” the “gcPBM binding intensity (ln)” value was 9.53. “AATACACGCAAACACACACACACACCCACATATATA [CACACA_site638]” was tested, and the “gcPBM binding intensity (ln)” value was 10.8. “CATACACAGAAACACACACACATATATATATATATA [CACACA_site4519]” was tested, and the “gcPBM binding intensity (ln)” value was 10.2. “GTATGAAATTATAATAGTACATATAAATAAAAAAAA [XGTACX_site8955]” was tested, and the “gcPBM binding intensity (ln)” value was 9.85. For “CAATATATTTGATTTACACACTTACAATGTATATAA [CACACA_site2994]”, the “gcPBM binding intensity (ln)” value was 9.55. In the case of “AAAATATGTATGTAAAGTACTAATATACAAATTTTT [XGTACX_site5186]”, the “gcPBM binding intensity (ln)” value is reported as 9.62. For “AATATTTATAAAGACACACAAACAAAAAGGATAAAA [CACACA_site2985]”, the “gcPBM binding intensity (ln)” value was 10.3. For “ATTCTATATGTTACATAAACCTATATTTTTTTTTTT [CACACA_negctrl_site860]”, the “gcPBM binding intensity (ln)” value was 9.58. For “AAAATACACCAACACACACACATATATATATATATT [CACACA_site4149]”, the “gcPBM binding intensity (ln)” value was 10.3. In the case of “TTTTACATATATATATGTACGAAAATGAAAAGGTCA [XGTACX_site5576]”, the “gcPBM binding intensity (ln)” value is reported as 9.59. For “AAAAAAAAAAAGCACACACACATATGCGTATATATA [CACACA_site954]”, the “gcPBM binding intensity (ln)” value was 10.9. With “TAAAAATTGAAGCACACACACAAAAGAAATACAATA [CACACA_site1113]” the “gcPBM binding intensity (ln)” value was 10.9. “ATTAAACATACATATACACACACACCCACCCACCCA [CACACA_site8057]” was tested, and the “gcPBM binding intensity (ln)” value was 11. “AGCACACGCAGACACACACACACACGCACACGCACA [CACACA_site6306]” was tested, and the “gcPBM binding intensity (ln)” value was 11.6. “GTATATATTTAAACACGTACACAAAACCCAAAAAAT [XGTACX_site8110]” was tested, and the “gcPBM binding intensity (ln)” value was 9.95. With “CAAAAAAACAAACACACACACACACCCATATATATA [CACACA_site3653]” the “gcPBM binding intensity (ln)” value was 11.5. In the case of “TTGTTAGAGTATATTGAAAGGATAACCTTTTTTTAT [XGTACX_negctrl_site122]”, the “gcPBM binding intensity (ln)” value is reported as 9.43. In the case of “AAAAAAAAAAAACACACACACAAAAAAAAATATATA [CACACA_site1105]”, the “gcPBM binding intensity (ln)” value is reported as 11.3. With “TACAGACATAGACACACACACACGCATAAAAAAAAA [CACACA_site6820]” the “gcPBM binding intensity (ln)” value was 11.4. “TATCCTAATGCTACCACACACACAAAAACAAATAAT [CACACA_site2609]” was tested, and the “gcPBM binding intensity (ln)” value was 10.7. With “AATTTCTACTATTGTATGCACTTTCATACATACATA [GTGCAC_site9924]” the “gcPBM binding intensity (ln)” value was 9.92. “ATTTCTTATTAAATTACACACAAAGTAAATAAATCT [CACACA_site3924]” was tested, and the “gcPBM binding intensity (ln)” value was 9.54. With “AAAAAAAAAATATCATGTACAAATATAATAAAATTT [XGTACX_site3896]” the “gcPBM binding intensity (ln)” value was 9.79. With “CAAAACATTTTATCTACACACATATATAAATAAATA [CACACA_site3220]” the “gcPBM binding intensity (ln)” value was 9.77. For “AATATATAAATATATACACACAAAAACATATATATA [CACACA_site1318]”, the “gcPBM binding intensity (ln)” value was 9.99. “GTTAATTGAAGATTCACACATAAATATATATATAAT [CACACA_site5482]” was tested, and the “gcPBM binding intensity (ln)” value was 9.61. “AAAATACATAAACACACACACACACCGATATATATA [CACACA_site9186]” was tested, and the “gcPBM binding intensity (ln)” value was 11.6.
